Compound activity (PubChem BioAssay)
NPR1 antag – Natriuretic polypeptide receptor (hNpr1) antagonism - Primary qHTS; Atrial natriuretic peptide receptor 1 (Homo sapiens), P16066; HEK293 hNpr1 GloSensor cGMP, ANP-stimulated luminescence; Potency, µM (doses to about 46.3 µM), usual class: inhibitors; 76,000 tested, 1.6% active; calls by dose curve; note: nearly all actives have a fitted effect of over 60% in size
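Compound pre-incubated 30 min at room temperature on GloSensor-loaded HEK293 cells stably carrying hNpr1 and the pGS-40F cGMP biosensor. Stimulation uses hNppA at 0.1 nM final; luminescence is taken at baseline and 20 min post-agonist.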
NIH3T3 tox – Cytotoxic Profiling in NIH 3T3 Cell Line of Diverse Libraries Using Quantitative High-Throughput Screening; Potency, µM (doses to about 96.7 µM), most hits filed as inhibitors; AID 1345082, 2018; NIH 3T3 viability, CellTiter-Glo ATP luminescence, 48-72 h; 94,000 tested, 4.3% active; note: nearly all actives have a fitted effect of over 55% in size
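ATP-dependent luminescence (CellTiter-Glo) served as the viability signal for NIH 3T3 cells treated with compound for 48 or 72 hr at 37 °C.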
GPT2 inhibitor – Primary qHTS assay for inhibitors of Glutamate pyruvate transaminase 2 (GPT2) | Alanine aminotransferase 2 (Homo sapiens), Q8TD30 | Recombinant GPT2, coupled pyruvate oxidase/HRP Amplex Red fluorescence | Potency, µM (highest dose often 57.7 µM), actives largely listed as inhibitors | 100,000 tested, 0.25% active | AID 1671188, 2021; note: nearly all actives have a fitted effect of over 60% in size
Target sequence (Q8TD30 whole entry, looked up): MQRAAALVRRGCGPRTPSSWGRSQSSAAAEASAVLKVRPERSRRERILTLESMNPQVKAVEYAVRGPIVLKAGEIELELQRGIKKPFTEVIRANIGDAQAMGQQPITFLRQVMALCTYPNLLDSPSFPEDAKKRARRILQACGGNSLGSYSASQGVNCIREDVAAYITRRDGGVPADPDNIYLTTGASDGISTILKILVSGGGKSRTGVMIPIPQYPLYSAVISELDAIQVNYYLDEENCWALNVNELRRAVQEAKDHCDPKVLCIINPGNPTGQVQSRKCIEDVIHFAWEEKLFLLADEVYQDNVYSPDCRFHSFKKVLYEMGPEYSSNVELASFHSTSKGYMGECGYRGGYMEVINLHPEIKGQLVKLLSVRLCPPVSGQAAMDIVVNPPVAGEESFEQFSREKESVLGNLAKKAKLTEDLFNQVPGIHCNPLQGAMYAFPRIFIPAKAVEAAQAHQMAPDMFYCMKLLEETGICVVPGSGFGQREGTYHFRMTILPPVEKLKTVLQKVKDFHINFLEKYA
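Recombinant GPT2 (10ng/uL) with 250uM a-KG and 2mM L-alanine, 30 min at room temperature, in HEPES pH 7.5 buffer. Pyruvate detected by pyruvate oxidase/HRP/Amplex Red fluorescence after 30 min in the dark; AOA (50uM) as positive control.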
HEK cytotox – Cytotoxic Profiling in HEK 293 Cell Line of Diverse Libraries Using Quantitative High-Throughput Screening; 94,000 tested, 6.6% active; Potency, µM (series often up to 115 µM), hits mostly inhibitors; HEK 293 viability, ATP luminescence (CellTiter-Glo), 48-72 h; AID 1345083, 2018; note: nearly all actives have a fitted effect of over 60% in size
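HEK 293 cells seeded at 250 cells/well were exposed to compound for 48 or 72 hr at 37 degree Celsius. Viability taken as ATP content by CellTiter-Glo luminescence.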
Luciferase inh – Firefly luciferase inhibition profiling of diverse chemical library using quantitative high-throughput screening | Potency, µM (top dose mostly 115 µM), most hits filed as inhibitors | purified P. pyralis luciferase, luminescence, biochemical | 76,000 tested, 2.5% active; note: nearly all actives have a fitted effect of over 65% in size
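Luminescence read by CCD imager after adding enzyme (10nM final) to wells holding compound, titrated in qHTS. Substrates 10uM each D-luciferin and ATP; buffer 50mM Tris acetate pH 7.5, 10mM Mg acetate, Tween-20, BSA.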
Hits are given with their value; - = inactive; ? = inconclusive; . = not tested or not shown. An excerpt weighted towards active compounds, which were near 10% of everything screened. Unless noted, calls come from the whole dose curve; as a rule, active = well fitted curve in the direction sought with a large enough effect; inconclusive = small, poorly fitted or top-dose-only effect, or another doubt; inactive = no such curve, though single readings can be large; an effect the other way counts as inactive or inconclusive.

SMILES	NPR1 antag	NIH3T3 tox	GPT2 inhibitor	HEK cytotox	Luciferase inh
O=C(Nc1ccccc1)Nc1ccc([C@H]2OCC(=O)N(Cc3ccncc3)[C@@H]2CO)cc1	-	?	?	-	-
O=C(CCc1cccnc1)N1CC(COc2ccccc2)C2(C1)CN(c1ccccc1)C2 (configuration not stated)	-	?	-	89.1µM	-
Cc1cc(C)cc(NC(=O)c2ccc3c(c2)N(C)C2CCCN2C3=O)c1 (configuration not stated)	-	-	-	70.8µM	-
O=C(Cc1c[nH]c2ncc(-c3cccnc3)cc12)NCc1ccccc1	?	35.5µM	-	89.1µM	-
Cc1ccc(Nc2ccnc(N3CCC(C(=O)N4CCN(C)CC4)CC3)n2)cc1	.	?	-	?	.
COc1ccccc1Cn1c(=O)c(C(=O)NCc2ccc3c(c2)OCO3)nc2cccnc21	.	?	-	?	.
CCOC(=O)C1CCCN(C(=O)c2ccc3oc(-c4ccncc4)nc3c2)C1 (configuration not stated)	.	?	-	?	.
Cc1noc(C)c1[S+](=O)([O-])N1CCC(C(=O)N2CCCC(c3nc4ncccc4[nH]3)C2)CC1 (configuration not stated)	.	-	-	-	.
O=C(C1CCCCN1Cc1ccc(-c2cccs2)cc1)N1CCN(Cc2ccccc2)CC1 (configuration not stated)	.	32µM	-	?	.
COc1ccccc1-c1cccc(CN2CCC(NC(=O)Cc3ccc(C(F)(F)F)cc3)CC2)c1	.	11µM	-	11µM	.
CN(C)c1ccc(-n2cnc3cccnc32)cc1	-	?	-	?	35µM
Cc1ccc(CN2C(=O)COC[C@H]2C(=O)Nc2ccccc2F)cc1	.	-	-	-	.
O=C1[C@@H]2C[C@@H](CN2Cc2cnc3ccccc3c2)Oc2ccccc2N1Cc1ccccc1	-	?	-	50µM	-
c1cc(-c2nc3c(c(NCc4cn5c(n4)SCC5)n2)CCNCC3)ccn1	-	?	-	20µM	-
Cc1cc(F)ccc1OCC(=O)c1ccc2c(c1)N(C(C)C(=O)N1CCCCC1)C(=O)CO2 (configuration not stated)	-	?	-	50.1µM	?
COc1ccc(-c2noc([C@@H]3CCCN3C(=O)c3ccc(C)cc3)n2)cc1OC	-	-	-	?	-
C=CCNC(=O)CCc1c(C)nn(-c2ccc(F)cc2)c1Oc1ccc(F)cc1F	-	?	-	35µM	-
Cc1noc(C)c1-c1cc(-c2cccc(O)c2)cn2cncc12	-	25µM	-	?	-
Cc1noc(C)c1S(=O)(=O)N1CCC(C(=O)N2CCC(c3ccccc3)CC2)CC1	.	?	-	?	.
O=C(CNC(=O)c1cccc(-c2ccc(C(F)(F)F)cc2)c1)NCc1cccc(Cl)c1	.	?	-	28.2µM	.
O=C1NC(=NC2CCCCC2)C2(CCN(CC3CCCCC3)C2)N1c1cc(F)cc(F)c1 (configuration not stated)	.	31.6µM	-	31.6µM	.
COc1ccc(-c2noc(-c3cccn3CC(=O)Nc3ccc(C)cc3C)n2)cc1F	-	-	-	-	-
O=S1(=O)NC2(CCCN(Cc3ccc(F)cc3)C2)COc2ccccc21 (configuration not stated)	.	?	-	?	.
Cc1ccc(-c2cn3cc(C(=O)NCc4cccc(C(F)(F)F)c4)nc3s2)cc1	.	-	-	-	.
Cc1nn(-c2ccccc2)c2c1C(C(C)C)N(C1CN(C(=O)c3ccc(Cl)cc3)C1)C2=O (configuration not stated)	.	?	.	31.6µM	.
SMILES	NPR1 antag	NIH3T3 tox	GPT2 inhibitor	HEK cytotox	Luciferase inh
CCS(=O)(=O)N(C1CC1)C1CCOC2(CCN(C(=O)c3ccc(OC)cc3)CC2)C1 (configuration not stated)	-	-	-	-	-
Cc1noc(C)c1-c1cc2c(cc(C)n2C)c(NCc2ccncc2)n1	-	?	-	?	-
O=C(CCC1CCCC1)N1CCCC(c2nc(CCOCC3CCOCC3)no2)C1 (configuration not stated)	?	?	-	?	-
COc1ccc(Nc2ccnc(N3CCN(C(=O)c4cccc(OC)c4)CC3)n2)cc1	.	25.1µM	-	15.8µM	.
CN1CCC(NC(=O)c2ccc3c(c2)n(Cc2ccc(F)cc2)c(=O)c2ccnn23)CC1	-	22.4µM	-	25.1µM	-
COc1cccc(CN2CCCn3nc(C)c(-c4ccccc4[S+](C)(=O)[O-])c32)c1	-	?	-	?	-
COc1cc(F)ccc1-c1cc2c(nc1-c1ccccc1)nc(C(=O)NCCN(C)C)n2C	-	20µM	-	32µM	-
O=C(NCCc1ccc(Cl)cc1)c1ccc2nnc(-c3cc[nH]c3)n2c1	.	?	-	?	.
O=C(NCc1ccccn1)c1cccc(OC2CCN(c3cnccn3)CC2)c1	?	?	-	45µM	-
COCCCNC(=O)C1CCCCN1Cc1ccc(-c2ccsc2)cc1 (configuration not stated)	.	?	-	?	.
COc1ccc(-c2cc3c(nc2-c2ccccc2)nc(C(=O)NCCN(C)C)n3C)cn1	-	79µM	-	?	-
CCCCc1cc(C[C@@H]2C[C@H](NC(=O)C3CC3)C2(C)C)no1	-	-	-	?	?
COc1ccccc1-c1[nH]nc2ncc(C(=O)N(C)c3ccccc3)nc12	-	?	-	89.1µM	-
COc1ccc(C(=O)N[C@H]2C[C@@H](Cc3cc(-c4ccccc4)on3)C2(C)C)cc1	?	50µM	-	45µM	?
O=C(NCc1ccccc1F)c1cn2cc(-c3cccc(C(F)(F)F)c3)sc2n1	.	?	-	?	.
O=c1cc(N2CCOCC2)oc2c(-c3cccc(F)c3)nccc12	-	?	-	?	-
COC(=O)N1CCc2nc(C3CC3)nc(-c3ccc(O)cc3)c2CC1	.	-	-	-	.
Cc1ccc(N2CCC(N[C@@H]3CC[C@@H](N)C3)CC2)cc1Cl	-	10µM	-	7.9µM	-
COCC(=O)N1CCN(C(=O)c2nc3cccnc3n(Cc3ccc(OC)cc3)c2=O)CC1	.	-	.	-	.
Cc1cc(C)cc(NC(=O)c2cc(-c3ccc[nH]3)n[nH]2)c1	-	?	-	?	20µM
O=C(NCc1ccc(F)c(F)c1)c1ccc2nnc(Cc3ccc(Cl)cc3)n2c1	.	35µM	-	?	.
COc1ccc(C(=O)N2CCC(C(=O)N3CCCC3c3nc4ccncc4[nH]3)CC2)cc1 (configuration not stated)	.	-	-	-	.
Cc1nn(-c2ccccc2)c2c1C(C1CC1)N(C1CCN(Cc3ccsc3)CC1)C2=O (configuration not stated)	.	-	.	-	.
O=C1NC(C(=O)N2CCN(c3ccccn3)CC2)Cn2cccc21 (configuration not stated)	.	-	-	-	.
Cc1ccc(-c2cc3c(=O)n(CC(O)c4ccc(C)c(C)c4)ccn3n2)c(C)c1 (configuration not stated)	?	?	-	39.8µM	-
